Screens as filed in PubChem.
ssDAF12 agonist: activates DAF-12 receptor from parasite S. stercoralis. HEK293 ssDAF-12/GRIP1 lit1-tk-luc reporter, luminescence; % of 3 µM dafachronic acid response. activation, % at 6.8 µM. hit rate 1% among 370,000. AID 652126;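 active = activation above the mean over all tested compounds plus 3 SD, cut at about 0.9% in these data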;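 also: 0% = DMSO-only wells and 100% = 3 µM delta7-dafachronic acid wells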
hgDAF12 agonist: activates the H. glycines DAF-12 receptor ligand-binding domain; AID 687014; HEK293 GAL4-hgDAF12 UAS-luciferase reporter, agonist luminescence; normalized to butyrate control; activation, % at 6.8 µM; hit rate 1.8% among 370,000;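 active = activation above a cutoff set at the mean of all screened compounds plus 3 SD, cut at about 10% in these data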;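 also: 0% = DMSO wells and 100% = sodium butyrate wells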
hcDAF-12 act: activators of H. contortus DAF-12 nuclear receptor | HEK293 hcDAF-12 lit1-tk-luc reporter, luminescence; 0% DMSO, 100% Δ7-dafachronic acid | activation, % at 6.8 µM | hit rate 1.4% among 370,000;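 active = activation above the mean of all tested compounds plus 3 SD, cut at about 5.5% in these data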;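 also: 100% = response to 3 µM Δ7-dafachronic acid high control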
DAX1 inh-1: DAX1 (NR0B1) inhibition, primary screen; HEK293T StAR-luciferase reporter, SF-1/DAX-1 repression relief; inhibition, % at 6.8 µM; hit rate 1.1% among 370,000;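 active = inhibition above the mean over all tested compounds plus 3 SD, cut at about 3.6% in these data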;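 also: 0% = DAX-1 cells with DMSO and 100% = cells lacking DAX-1 with DMSO; higher inhibition means more luminescence from relief of DAX-1 repression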
DAX1 inh-2: NR0B1 (DAX1) inhibition. P51843. AID 504766. HEK293 Gal4-DAX1 luciferase reporter, luminescence. hit rate 0.99% among 340,000. inhibition, % at 6.75 µM;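 active = inhibition above the mean over all tested compounds plus 3 SD, cut at about 4.2% in these data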;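 also: 0% = DAX1-transfected cells with DMSO and 100% = empty-vector control cells with DMSO; inhibition shows as a rise in luminescence from relieved DAX1 repression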
Target sequence (P51843 207-470 limits assumed): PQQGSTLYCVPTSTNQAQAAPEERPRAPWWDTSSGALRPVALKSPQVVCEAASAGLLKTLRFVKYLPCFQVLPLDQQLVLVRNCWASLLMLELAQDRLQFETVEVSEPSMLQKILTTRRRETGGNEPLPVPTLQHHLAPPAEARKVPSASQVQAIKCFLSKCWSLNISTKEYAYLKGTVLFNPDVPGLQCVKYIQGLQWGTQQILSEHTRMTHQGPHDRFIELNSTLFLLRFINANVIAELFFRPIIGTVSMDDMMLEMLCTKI
* marks the source's active call; other numbers are inactive results; / = no result given. Compounds with a hit are over-represented: about 4.1% of the library has one in this group of screens.

SMILES	ssDAF12 agonist	hgDAF12 agonist	hcDAF-12 act	DAX1 inh-1	DAX1 inh-2
CN1CCN(C(=O)c2cc(-c3ccccc3)on2)CC1	-0.8	3.6	0.6	1.2	0.1
COc1cccc(/C=C2/Sc3ccc(C(=O)NCCCN4CCCC4)cc3NC2=O)c1	-0.6	0.5	-1.6	3.7*	1.4
CN(Cc1ccc(F)cc1)C(=O)CN1C(=O)C2(OCCCO2)c2ccccc21	-1.4	0.0	-0.5	-0.9	/
CCCCCCCCN1C(=O)[C@@H](CC(=O)NCC2CCCCC2)C[C@@]2(C(=O)OC)C1=C[C@H](COCc1ccccc1)O[C@@H]2C	0.2	1.8	2.7	0.2	/
CCOc1ccc2nc(NC(=O)CSc3nc(SC)ns3)sc2c1	-0.1	3.5	6.1*	0.5	-0.4
COc1ccccc1NC(=S)NNC(=O)c1ccccc1	0.1	10.7*	0.3	1.7	1.2
COC(=O)[C@]12C[C@H](CC(=O)N3CCOCC3)C(=O)N(Cc3cccc4ccccc34)C1=C[C@H](C1CCCC1)O[C@@H]2C	-0.5	-0.9	-3.3	-1.2	/
CCC(C(=O)NC(C)(C)C)N(C(=O)Cn1nnc(-c2ccccc2F)n1)c1cccc2c1CCCC2 (stereo not given)	-1.3	-1.6	0.4	0.7	4.3*
Nc1[nH]c(C(=O)c2ccccc2)c(-c2ccccn2)c1C(=O)c1c[nH]c2ccccc12	1.3*	2.5	-0.1	-0.4	/
O=C(COc1ccccc1)NC(=S)N1CCc2ccccc21	-0.1	8.2	4.1	1.1	-0.5
c1ccc(CN2CCN(c3ncnc4sccc34)CC2)cc1	-2.3	-4.3	-5.4	/	/
CC(C)C[C@@H]1COc2cccc(N3CCCC3)c2S(=O)(=O)N1	-0.9	-4.3	-1.3	0.1	/
CCn1c(/C=N/Nc2ccc(C(=O)O)cc2)nc2ccccc21	-1.3	-0.9	0.6	-0.2	0.9
CC1(C)CC(=O)N(CC(=O)N2CCN(c3cccc(Cl)c3Cl)CC2)c2ccccc2S1(=O)=O	-1.1	-2.2	-3.6	-0.6	/
COC(=O)[C@]12C[C@H](CC(=O)N3CCN(C(=O)C4CC4)CC3)C(=O)N(Cc3cccc4ccccc34)C1=C[C@H](C(C)(C)C)O[C@@H]2C	-1.2	0.8	-0.9	0.2	/
CCN(CC)C(=O)C(C)N(C#N)c1nc(C)cc(C)n1 (stereo not given)	-0.9	2.4	6.3*	0.0	-1.6
O=C(Nc1ccc2c(c1)OCO2)c1c(Cl)nc2sccn12	-0.2	8.8	5.9*	1.9	3.4
Cc1ccc2nc(-c3ccc(SCC(=O)Nc4nnc(C)s4)nc3)[nH]c2c1	0.0	7.6	5.7*	4.3*	3.0
Cc1nn(-c2ccccc2)c(N)c1N=Nc1cccnc1	-0.9	11.5*	3.5	0.5	1.2
COc1ccc(NC(=O)C=C(C)C)cc1Cl	-0.6	10.0	3.1	4.2*	0.6
O=C1COc2ccc(OCc3ccc(F)cc3)cc21	0.5	12.2*	4.9	1.3	1.1
CC(=O)Nc1ccc(NC(=O)c2cc(-c3ccc(F)cc3C)n[nH]2)cc1	-0.8	12.9*	1.6	4.1*	/
O=C(NCc1ccncc1)c1cncc(Br)c1	-1.7	-1.8	0.5	-0.6	4.4*
COC(=O)[C@]12C[C@H](CC(=O)N3CCN(C(=O)c4ccco4)CC3)C(=O)N(Cc3cccc4ccccc34)C1=C[C@H](COCc1ccccc1)O[C@@H]2C	-2.0	-1.8	-4.5	-2.2	/
CCCCCCn1c(COc2ccccc2F)nnc1SCC(=O)c1c(N)n(C)c(=O)n(C)c1=O	1.2*	-0.5	-0.6	1.1	/
SMILES	ssDAF12 agonist	hgDAF12 agonist	hcDAF-12 act	DAX1 inh-1	DAX1 inh-2
COC(=O)[C@]12C[C@H](CC(=O)NCc3ccccc3)C(=O)N(Cc3ccc(Cl)cc3Cl)C1=C[C@H](C1CCCC1)O[C@@H]2C	-1.0	-0.8	-0.7	-1.6	/
COc1ccccc1NC(=O)COc1ccc(Br)cc1CNCCCN1CCOCC1	-0.7	-0.4	0.6	1.0	0.1
COCCNC(=O)C(=O)NNS(=O)(=O)c1ccc(Cl)cc1	-1.5	-1.0	-0.4	-0.5	4.5*
O=C(NCC1CCN(C(=O)C(=O)c2cc3ccccc3o2)CC1)c1cccnc1	-0.9	-1.6	-0.6	0.9	/
C[C@@H](/C=C/C(=O)OC(C)(C)C)Sc1ccc(C(C)(C)C)cc1	-1.6	0.3	-2.0	0.4	/
COc1ccc(NCC(=O)Nc2cc(S(=O)(=O)N3CCOCC3)ccc2N2CCOCC2)c(OC)c1	-1.7	-0.5	-1.4	0.0	7.1*
COc1ccc(-n2c(SCC(=O)Nc3ccc(Oc4ccccc4)cc3)nnc2-c2ccco2)cc1	-1.5	2.0	-2.5	-3.2	/
O=C(NCCc1c[nH]c2ccccc12)c1cc2sccc2n1Cc1ccccc1	-1.3	-1.5	-1.9	-0.8	-1.6
Clc1cccc(-c2nc3c4ccccc4ccn3c2CC2CCCCC2)c1	1.1*	2.5	4.2	1.8	/
O=C(COc1ccc(Cl)cc1)Nc1cccc(-c2ccc(N3CCOCC3)nn2)c1	-0.3	12.0*	4.6	3.5	-0.7
COC(=O)[C@]12C[C@H](CC(=O)NCc3cccs3)C(=O)N(CCC3=CCCCC3)C1=C[C@H](C(C)C)O[C@@H]2C1CC1	-1.6	2.8	1.1	-1.2	/
CCCN1C(=O)c2n[nH]c(C(C)C)c2C1c1cccc(C(F)(F)F)c1 (stereo not given)	-1.4	0.6	1.6	1.2	/
CC(C)(C)c1ccc(C(=O)NCc2ccccc2)cc1	-1.2	10.0	1.6	1.6	2.0
O=C(CCl)N1c2ccccc2Oc2ccc3ccccc3c21	-0.7	0.7	1.3	-3.7	1.6
CCCc1nnc(SCC(=O)N(CC)CC)n1CC1CCCO1 (stereo not given)	-1.2	-2.1	0.2	0.4	5.5*
Cc1nc(N2CCN(C(=O)COc3ccccc3C)CC2)c2c3c(sc2n1)CCCC3	-3.3	-5.6	-6.8	/	/
Cc1cc(N/C=C(\C#N)S(=O)(=O)c2ccc(Cl)cc2)nc(C)n1	-0.8	2.0	0.1	-0.3	4.2*
O=C(Cc1c[nH]c2ccccc12)Nc1ccc(Nc2ccncc2)cc1	0.3	-1.8	6.0*	0.1	/
O=C(/C=C/c1ccccc1)Nc1cccc(C(=O)O)c1	-0.7	12.9*	3.1	4.4*	-8.4
CC(=O)Oc1oc(-c2ccccc2)nc1/C=N/c1ccccn1	-0.7	5.9	1.8	1.6	5.1*
CCOc1ccc2nc(/N=C/c3c(C)[nH]n(-c4ccccc4)c3=O)sc2c1	0.9*	4.2	2.0	1.6	3.6
c1ccc(-c2nc3ccccc3[nH]2)nc1	1.3*	10.4	5.3	2.6	0.6
COC(=O)N1CCC[C@H]1c1cccc2[nH]cc(C)c12	-1.2	1.0	-1.6	0.1	/
O=C(CC(C(=O)O)c1ccc(Cl)cc1)c1ccc(Cl)c(Cl)c1 (stereo not given)	-1.2	0.0	-0.9	-0.3	-1.5
Cc1nc(N)[nH]c(=O)c1CCCNc1ccc(CCC2(CCl)OCCO2)cc1	-0.9	12.8*	2.1	0.0	1.4
O=c1ccccn1CCOc1ccc(Cl)cc1	-1.6	-0.4	-0.6	0.1	2.7
Cc1ccc(OCC(=O)O/N=C(\N)c2ccccn2)cc1C	-0.9	6.8	2.7	1.9	/
